The campaign covered roughly 360,000 compounds. About 10,000 (2.8%) were called active. About 4% were inconclusive and are not listed. The call rests on the fitted dose curve; in most records, active means well fitted inhibition curve with a large enough effect; inconclusive means small, poorly fitted or top-dose-only effect; inactive means flat fitted curve, though single readings scatter. Shown is part of a subset that was picked to be rich in actives.
On the % scale 0 is the no-effect control and ±100 the full control effect; potency means the concentration at half of the fitted maximal effect.

In the test the target is Serine/threonine-protein kinase PLK1 (Homo sapiens) (UniProt P53350). Nature of the test: qHTS for Inhibitors of PLK1-PDB (polo-like kinase 1 - polo-box domain): Primary Screen. Further: nearly all actives have a fitted effect of over 65% in size. On max response, negative = inhibition: series mostly up to about 57 µM. The note with it: Plk1 PBD binding of FITC phosphopeptide, fluorescence polarization.
Sequence of Serine/threonine-protein kinase PLK1 (Homo sapiens) (P53350 whole entry, looked up, the tested form may be a part): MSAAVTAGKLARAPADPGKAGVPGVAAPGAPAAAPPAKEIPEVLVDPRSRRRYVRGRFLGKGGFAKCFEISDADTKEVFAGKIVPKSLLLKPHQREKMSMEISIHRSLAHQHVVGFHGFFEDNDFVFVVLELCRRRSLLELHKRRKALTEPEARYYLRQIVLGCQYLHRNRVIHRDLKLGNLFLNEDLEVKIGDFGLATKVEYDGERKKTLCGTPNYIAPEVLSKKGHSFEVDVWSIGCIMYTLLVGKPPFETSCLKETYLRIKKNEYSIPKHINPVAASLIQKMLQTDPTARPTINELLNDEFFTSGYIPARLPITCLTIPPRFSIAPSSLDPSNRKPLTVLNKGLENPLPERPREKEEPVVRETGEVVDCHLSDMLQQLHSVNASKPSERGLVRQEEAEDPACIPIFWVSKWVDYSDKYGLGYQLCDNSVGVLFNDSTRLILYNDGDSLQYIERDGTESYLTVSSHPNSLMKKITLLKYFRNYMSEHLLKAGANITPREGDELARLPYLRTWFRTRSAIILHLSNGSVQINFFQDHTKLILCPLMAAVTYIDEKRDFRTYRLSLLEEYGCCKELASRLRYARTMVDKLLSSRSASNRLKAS
With `CC1CCN(c2oc(-c3ccccc3F)nc2C#N)CC1`, the max response, negative = inhibition was 1.03% (inactive). On the same count and under the same terms, as for `Cc1noc(C)c1C(=O)N1CCC1(C)C(=O)NS(=O)(=O)c1ccc(C#N)cc1` (configuration not stated), the figure is -3.77% (inactive); as for `Cc1sc2ncnc(SCC(=O)NC3CCS(=O)(=O)C3)c2c1C` (configuration not stated), -10.2% (inactive). With `CCOC(=O)c1c(N)sc(C(C)=O)c1C`, the Potency was 21.2 µM (active). `CN1C[C@@H](CO)O[C@@H](n2cnc3c(N4CCN(CCO)CC4)ncnc32)C1`: the max response, negative = inhibition was 2.3% (inactive). Regarding `COc1cc(/C=C(\C#N)C(=O)Nc2ccc3ccccc3c2)c([N+](=O)[O-])cc1OC`, the max response, negative = inhibition was -1.73% (inactive).

Turning to `CCN(CC(=O)NC1CCS(=O)(=O)C1)c1nc(-c2cccnc2)nc2ccccc12` (configuration not stated), the max response, negative = inhibition was -6.17% (inactive).

Regarding `COc1ccc(-c2ccc(C(=O)NC(C)C)c3occc23)c(C)c1`, the max response, negative = inhibition is -5.99% (inactive).

On to `Nc1ncnc2c1ncn2[C@@H]1O[C@H](C(=O)N2CCCN(Cc3ccccc3F)CC2)[C@@H](O)[C@H]1O`, for which the max response, negative = inhibition was -0.717% (inactive).

On to `CCCCCCN1CCN(C2CN(Cc3cn(Cc4ccc(F)cc4)nn3)S(=O)(=O)C2)CC1` (configuration not stated), for which the max response, negative = inhibition is 3.67% (inactive). Turning to `NC(=O)CSc1nnc(-c2cccc(S(=O)(=O)N3CCOCC3)c2)o1`, the max response, negative = inhibition is -12.4% (inactive). For `O=C(Nc1ccc(N2CCOCC2)cc1)c1ccc2c(c1)OCO2`, the Potency was 26.7 µM (active). For the compound `CC1(C(=O)NS(=O)(=O)c2ccccc2Cl)CCN1C(=O)c1cccc(F)c1` (configuration not stated), the max response, negative = inhibition is -14.1% (inactive). For `CC(=O)C[C@@H]1OC[C@H](C)N1S(=O)(=O)c1ccc(C)cc1`, the max response, negative = inhibition was -5.26% (inactive). Regarding `CC1CC(=O)N(CC(=O)Nc2cccc(Cl)c2)c2ccccc2S1(=O)=O` (configuration not stated), the max response, negative = inhibition was -2.47% (inactive). With `COc1ccccc1C(=O)NC(=S)Nc1ccc(N2CCOCC2)cc1`, the Potency is 26.7 µM (active). `COc1cccc(CNC(=O)[C@@H]2CCCN2C(=O)[C@@H]2CCCN2C(=O)c2ccccc2)c1`: the max response, negative = inhibition was -5.85% (inactive). For `O=S1(=O)CC(N2CCSCC2)CN1Cc1cn(Cc2cccc(Cl)c2)nn1` (configuration not stated), the max response, negative = inhibition was 1.2% (inactive). Regarding `O=[N+]([O-])c1c(NCCO)cc(Sc2nc3ccccc3s2)c2nonc12`, the Potency is 1.68 µM (active). For `CCCS(=O)(=O)NC(=O)C1(C)CCCN(C(=O)c2cc(C)on2)C1` (configuration not stated), the max response, negative = inhibition was -2.32% (inactive).

Take `CC(C)(C)c1ccc(C(CC(=O)O)NS(=O)(=O)Cc2ccccc2)cc1` (configuration not stated): the max response, negative = inhibition was -2.95% (inactive). Consider `CC1(C(=O)Nc2cccc(Oc3ccccc3)c2)CCN1Cc1ccccc1Cl` (configuration not stated), for which the max response, negative = inhibition is -5.84% (inactive). As to `O=C(NCCS(=O)(=O)N1CCN(c2ccccc2F)CC1)c1ccc(Br)o1`, the Potency is 15 µM (active).

As to `COc1ccc(C(O)c2nc(-c3ccc4c(c3)OCO4)cs2)cc1` (configuration not stated), the max response, negative = inhibition was 6.53% (inactive). Same read-out and setting: to `COc1ccc(Cl)cc1-c1cc(C(=O)Nc2cc(OC)c(OC)c(OC)c2)[nH]n1` belongs -0.229% (inactive). Turning to `COCC1CCCCN1C(=O)c1cc(COc2ccc(C)c(C)c2)on1` (configuration not stated), the max response, negative = inhibition was 3.28% (inactive). Take `CC(=O)NS(=O)(=O)c1ccc(NC(=O)/C=C/c2ccccc2Cl)cc1`: the Potency is 29.9 µM (active).

Turning to `COc1ccc(CN2C[C@H]3CON(C)[C@H]3C[C@H]2c2ccc(-c3cccc(F)c3)cc2)cc1`, the max response, negative = inhibition was 5.3% (inactive). Consider `CC1(C)OC(=O)C2=C(C[C@@H](C3CCCC3)O[C@@H]2c2ccc(Cl)cc2)O1`, for which the max response, negative = inhibition was 2.05% (inactive). Turning to `COC(=O)[C@@]12C[C@@H](CC(=O)N3CCC(c4ccccc4)CC3)C(=O)N(Cc3ccccc3)C1=CCC(C)(C)C2`, the max response, negative = inhibition is -1.16% (inactive).

For the compound `CC1=C(C(=O)N(C)C)CC(CC(=O)NCCc2ccccn2)C(=O)N1CCC1=CCCCC1` (configuration not stated), the max response, negative = inhibition was -5.19% (inactive). Regarding `COc1ccc(S(=O)(=O)NC(=O)C2(C)CCN2C(=O)c2ccccc2CCc2ccccc2)cc1` (configuration not stated), the max response, negative = inhibition was -9.6% (inactive). For `O=C(Nc1cccc([N+](=O)[O-])c1)Nn1cnnc1`, the max response, negative = inhibition is -2.87% (inactive). `COc1ccccc1NC(=O)[C@H](COCc1ccccc1)NC(=O)OC(C)(C)C`: the max response, negative = inhibition is -12.1% (inactive).

In the case of `CSCCC(c1nnnn1Cc1ccccc1)N1CCN(C/C=C/c2ccccc2)CC1` (configuration not stated), the max response, negative = inhibition is -5.15% (inactive). Regarding `Cc1ccc(CSCC2Nc3ccc(C(=O)N4CCN(c5ccc(F)cc5)CC4)cc3NC2=O)cc1` (configuration not stated), the Potency was 8.44 µM (active).

Regarding `O[C@@H]1C[C@H](c2ccccc2)N(Cc2cccs2)C[C@H]1n1cc(C2CC2)nn1`, the max response, negative = inhibition is -0.363% (inactive).

For the compound `Cc1ccccc1Cn1c(C)c(C(=O)NCc2cccc(C(F)(F)F)c2)sc1=O`, the max response, negative = inhibition was -4.46% (inactive). `Fc1ccc(OCc2nn3c(Cn4nnc5ccccc54)nnc3s2)cc1`: the Potency was 11.9 µM (active). For `O=C(Nc1ccccc1[N+](=O)[O-])C1C(c2ccccc2)=C1c1ccccc1`, the max response, negative = inhibition is 0.94% (inactive).

In the case of `CNS(=O)(=O)c1ccc2c(c1)[nH]c(=S)n2C`, the max response, negative = inhibition is -13.6% (inactive).

For the compound `CC(Oc1cccc(NC(=O)c2cccs2)c1)C(=O)c1ccccc1` (configuration not stated), the max response, negative = inhibition was -3.5% (inactive). `O=C(COc1ccc(Cl)cc1)N1CCN(c2cccc(C(F)(F)F)c2)CC1`: the Potency is 18.9 µM (active). As to `COc1ccccc1-n1c(SCC(=O)O)nc2sc3c(c2c1=O)CCC3`, the max response, negative = inhibition was -11.7% (inactive). As for `CS(=O)(=O)c1ccc2c(c1)SC1=NC(=O)/C(=C/c3ccco3)C(=N)N12`, the max response, negative = inhibition is -3.25% (inactive).

Take `Cc1oc2c(F)c(F)c(F)c(F)c2c1S(=O)(=O)Nc1cccc(C(F)(F)F)c1`: the Potency was 37.7 µM (active). In the case of `O=C1NC[C@H](CCCCN2C[C@H](Cc3ccc(O)cc3)N(CCc3ccccc3)C(=O)C2=O)N(CCc2ccccc2)C1=O`, the max response, negative = inhibition is -1.17% (inactive). Still for that read-out and setting: to `Cc1ccc(-c2nn(-c3ccccc3)cc2C(=O)NC2CCC(O)CC2)cc1` (configuration not stated) belongs 6.03% (inactive); to `CC1(C(=O)NS(=O)(=O)Cc2cccc(Cl)c2)CCN1C(=O)Cc1ccccc1` (configuration not stated), 0.171% (inactive); to `CC1=C(C(=O)N2CCOCC2)CC(CC(=O)NCc2ccco2)C(=O)N1Cc1ccc(F)cc1` (configuration not stated), -9% (inactive). With `CCOC(=O)C1=CC[C@@H](c2ccccc2)N(S(=O)(=O)c2ccc(C)cc2)[C@H]1c1ccc(CC)cc1`, the max response, negative = inhibition was -1.73% (inactive). On the same count and under the same terms, to `COC(=O)C[C@@H]1C=C[C@@H](NC(=O)c2cccnc2)[C@@H](CO)O1` belongs -16.8% (inactive); to `COc1ccc(N2C(=O)CNC2=S)cc1`, 0.339% (inactive); to `CCc1nc2c(OCc3ccc(C(F)(F)F)cc3)cccn2c1N(C)C(=O)CC(C)C`, 0.499% (inactive). In the case of `O=C(c1ncn2c1c(=O)[nH]c1ccccc12)N1CCc2ccccc2C1`, the max response, negative = inhibition is 6.5% (inactive).

Consider `Nc1ccc2nc3c(=O)[nH]c(=S)[nH]c3nc2c1`, for which the Potency was 2.67 µM (active). As to `CCCn1c(SCC(N)=O)nnc1C(C)C`, the max response, negative = inhibition is -6.68% (inactive).

(Values after PubChem BioAssay AID720504 (National Center for Advancing Translational Sciences (NCATS), 2013).)
